# Source: PubChem BioAssay
# NS1 function inh – blocks influenza NS1 protein function; Potency, µM (top dose mostly 46.1 µM), without a hit: at the highest dose activity, positive = more growth; 270,000 compounds, 0.4% hits; AID 2326; also: potency is read from the fitted curve at half-maximal effect; actives are rising curves; nearly all actives have a fitted effect of over 50% in size
#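 Recovery from NS1-induced slow growth read by OD600 in budding yeast switched to galactose assay medium (pH 6.0, -URA) at 1:100 dilution. Compound 23 nl per well; the matching strain lacking NS1 serves as control.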
# Shiga toxin inh – blocks Shiga toxin action in Vero cells | Vero cells, Shiga toxin protein synthesis inhibition reporter | 290,000 compounds, 9.2% hits | inhibition, % at 38.7 µM; in the data active = inhibition mostly above about 28%, no sharp cut-off; inactive = mostly below about 43%; also: 0% is about no effect
# Cycloheximide cs – affects cycloheximide protein synthesis inhibition readout, counter-screen; cell reporter, cycloheximide protein synthesis inhibition counterscreen; max response, %; 300,000 compounds, 12% hits; AID 2314; in the data active = max response mostly above about 13%, no sharp cut-off; inactive = mostly below about 14%; also: read at 38.3 µM for the half of the compounds with a filed dose; 0% is about no effect
# Pf growth 48h – P. falciparum growth inhibition at 48 hours (one generation); 310,000 compounds, 5.9% hits; P. falciparum luciferase growth in erythrocytes, 48 h; Potency, µM (doses to about 28.7 µM), for the others: at the top dose activity change, negative = inhibition, hits mostly inhibitors; AID 504832; active = well fitted inhibition curve with a large enough effect; inconclusive = small, poorly fitted or top-dose-only effect, or another doubt; inactive = no such curve, though single readings can be large or run the other way; also: potency is read from the fitted curve at half-maximal effect; % is scaled to controls: 0 for no effect and ±100 for the full control effect
#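 In quantitative HTS format, infected erythrocytes bearing luciferase-reporter parasites were treated for a single generation at 37 C. Luminescence after adding detection reagent served as the growth measure.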
# SARS PLP yeast – blocks SARS-CoV papain-like protease in a yeast assay | S. cerevisiae expressing SARS-CoV PLpro, growth rescue | 330,000 compounds, 0.19% hits | Potency, µM (titrated, usually from 32.9 µM), for inactives: top-dose activity, positive = growth rescue, most hits filed as activators | AID 485353; also: potency is read from the fitted curve at half-maximal effect; 0% is about no effect; nearly all actives have a fitted effect of over 55% in size
# Pf growth 96h – P. falciparum growth inhibition at 96 hour, primary screen for plastid delayed-death inhibitors; 320,000 compounds, 6.9% hits; AID 504834; P. falciparum luciferase reporter growth, 96 h; Potency, µM (top dose mostly 28.7 µM), for the others: at the highest dose activity change, negative = inhibition, hits mostly inhibitors; active = well fitted inhibition curve with a large enough effect; inconclusive = small, poorly fitted or top-dose-only effect, or another doubt; inactive = no such curve, though single readings can be large or run the other way; also: potency is read from the fitted curve at half-maximal effect; % is scaled to controls: 0 for no effect and ±100 for the full control effect
#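 96 h incubation, 37 C, 5% CO2, of luciferase-reporter P. falciparum-infected RBCs (2% hematocrit, 0.05% parasitemia final) with test compounds; endpoint luminescence.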
# Starred values were filed as active, the others as inactive; i = inactive; ? = inconclusive; nt = not tested or not shown. The list is not random: actives were taken first. Their share in the collection is about 21%. Unless noted, calls follow the shape of the full dose curve.
SMILES,NS1 function inh,Shiga toxin inh,Cycloheximide cs,Pf growth 48h,SARS PLP yeast,Pf growth 96h
COc1ccc(C2c3ccc(O)cc3Oc3ncn4nc(-c5ccncc5)nc4c32)cc1OC (stereo unspecified),8%,-6,-1,1.3µM*,1%,3.3µM*
CC1=C(C(=O)OCC2CCCO2)C(c2ccc(C)cc2)C2=C(CC(C)(C)CC2=O)N1 (stereo unspecified),-1%,10,14,18%,-2%,18%
O=C(Nc1cccc2cccnc12)c1ccc(Cl)cc1Cl,0%,-14,16,-17%,-4%,0%
CCOc1cc(C2C(C#N)=C(N)OC(C)=C2C(C)=O)cc(Br)c1O (stereo unspecified),-9%,-8,-4,-4%,0%,?
Cc1cc(C)nc(/N=C(\N)Nc2ccc(OCc3ccccc3)cc2)n1,5%,-1,-1,?,0%,47%
O=C(CSc1ccccc1)NN1C(=O)c2ccccc2C1=O,10%,-5,-2,1%,-1%,9.3µM*
O=C(Nc1ccc2nc(-c3ccccc3)oc2c1)c1ccco1,-15%,47*,29*,?,-9%,-9%
CC(=O)N(c1ccc(Cl)cc1)c1nc(C)cc(C)c1C#N,1%,-4,1,-3%,1%,7.4µM*
O=C1C(C=NCc2ccncc2)=C(O)c2ccccc21,0%,102,49*,10%,-5%,nt
C=CCOn1c(=O)c(-c2ccccc2)[n+]([O-])c2ccccc21,nt,1,2,24%,5%,?
COc1ccccc1NC(=O)N1CCN(C(=O)Nc2ccccc2OC)CC1,-2%,-3,-2,-14%,-1%,32%
Cc1cc(OCCN2CCOCC2)ccc1[N+](=O)[O-],5%,17,10,108%,7%,-6%
CCC(=O)NC(c1ccc(OC)cc1)c1cc(Cl)c2cccnc2c1O (stereo unspecified),-1%,-8,-3,4%,-1%,288%
COc1ccc(C(CNC(=O)Cc2ccc(-c3ccccc3)cc2)N(C)C)cc1 (stereo unspecified),11%,7,-4,?,3%,?
CCOc1ccccc1NC(=O)c1ccc2c(=O)n3c(nc2c1)CCCCC3,-3%,-5,14,?,1%,33%
Cc1ccc(NCc2nnc(SCC(=O)N3CCc4ccccc43)n2C)cc1,-5%,-10,-3,-28%,4%,4.7µM*
COc1cc(/C(C)=N\NC(=O)CSc2nc3ccccc3n2C)ccc1O,-2%,-11,1,-16%,-1%,-3%
Cc1ccc(NCc2ccccc2F)cc1,-14%,29*,9,-1%,0%,1%
Clc1ccc(-n2nnnc2-c2cnc3ccccc3c2-c2ccccc2)cc1,-1%,-9,-3,5.2µM*,-1%,10µM*
O=C(NCC(c1cccs1)N1CCOCC1)c1ccccc1NS(=O)(=O)c1ccc(Cl)cc1 (stereo unspecified),-24%,-1,-2,?,-3%,?
S=c1nc(-c2ccccc2)[nH]c2ccccc12,nt,-11,15,-12%,2%,?
C[C@@H](C(=O)Nc1ccc2c(c1)OCCO2)n1nnc2ccccc2c1=O,-5%,107*,45*,150%,1%,160%
Cn1cnnc1SCC(=O)Nc1nc(-c2ccccc2)cs1,5%,5,13*,-12%,-2%,?
COc1cccc(NC(=O)c2nn(C)c(C(=O)Nc3cccc(OC)c3)c2[N+](=O)[O-])c1,-12%,18,-2,33%,0%,6.6µM*
C[C@@H](NC(=O)Cn1ccc(N)nc1=O)c1cccc2ccccc12,nt,nt,nt,43%,3%,8%
SMILES,NS1 function inh,Shiga toxin inh,Cycloheximide cs,Pf growth 48h,SARS PLP yeast,Pf growth 96h
COc1c(O)cnn(-c2ccccc2)c1=O,3%,-8,-3,15%,0%,28%
Cc1c(-c2nc(-c3cccnc3)no2)cccc1[N+](=O)[O-],-2%,38,24*,-1%,1%,14%
COc1cc(C)ccc1N(CCCN1C(=O)c2cccc3cccc(c23)C1=O)C(=O)c1cccs1,?,-14,-7,?,6%,9.3µM*
CCn1c(=O)cc(OCC(=O)Nc2ccccc2N2CCN(C)CC2)c2ccccc21,?,-8,4,nt,2%,9.3µM*
CC1CCCC(C)N1CCNC(=O)CCn1nc(-c2ccccc2)ccc1=O (stereo unspecified),-10%,-5,16,27%,4%,-5%
CC(C)(C)c1ccc(CNC(=O)C2CCCN2C(=O)Nc2ccccc2)cc1 (stereo unspecified),3%,-12,-2,-12%,0%,21%
CCCCc1c(O)nc(SCC(=O)c2ccccc2)n(-c2ccccc2)c1=O,1%,38,13,10%,1%,31%
COc1ccc(C2=NOC(Cn3nc(C(=O)NCc4ccc(C)cc4)cc3-c3ccccc3)C2)cc1 (stereo unspecified),nt,nt,nt,10µM*,-1%,10µM*
O=c1oc2ccccc2nc1/C=C(\O)c1ccccc1,-99%,104*,63*,-21%,-7%,4%
COc1cc(NC(=O)c2ccccc2Cl)c(OC)cc1NC(=O)CN1CCCCC1,1%,-5,-2,51%,1%,1.9µM*
CC(=O)N(C)c1ccc(NC(=O)C(Sc2ccccc2)c2ccccc2)cc1 (stereo unspecified),nt,43*,18*,?,0%,-27%
COc1cc2c(cc1OC)C(c1cccs1)N(C(=S)NC(C)C)CC2 (stereo unspecified),nt,-2,-2,2.6µM*,0%,?
O=C(Nc1nc(-c2ccccc2Cl)cs1)c1cccnc1,6%,56,2,?,1%,nt
O=C(Nc1nccs1)c1cnccn1,6%,24,2,22%,-2%,51%
CCOC(=O)N1CCc2c(sc3nc4n(c(=O)c23)N=C(c2ccc(OC)cc2)CS4)C1,6%,3,-3,0.47µM*,-1%,?
CCOC(=O)c1sc2nc(C3CC3)cc(-c3ccc(F)cc3)c2c1N,7%,-18,-3,0%,-1%,4%
CCOC(=O)N1CCc2c(sc3nc(SC(C)C)n(N)c(=O)c23)C1,10%,1,0,?,-3%,12µM*
O=C(COC(=O)c1ccc(O)cc1)c1ccc(S(=O)(=O)N2CCCCC2)cc1,nt,nt,nt,2.9µM*,4%,?
Cc1nnsc1NC(=O)OCC(C)(C)C,-6%,-15,2,39%,-2%,3%
O=C(NC(=S)NCc1ccccc1)c1ccccc1[N+](=O)[O-],5%,23,-2,-15%,1%,-18%
CC(=O)Nc1ccccc1C(=O)C(=O)Nc1ccccc1,6%,41,11,64%,2%,7.4µM*
Cc1cc(NC(=O)CSc2ncnc3sccc23)no1,nt,18,3,?,0%,0%
O=C(NC(=S)Nc1ccccc1)c1cc(-c2ccccc2)nc2ccccc12,?,-3,3,?,-8%,10µM*
